# Assay results published in PubChem BioAssay (NCATS).
# Inconclusive results are not listed. A number with no mark means an inactive call. Calls of active or inactive are those of the source. Calls follow the shape of the dose curve; as a rule, active = well fitted cell-killing curve with a large enough effect; inconclusive = small, poorly fitted or top-dose-only effect, or effect the other way; inactive = no such curve, though single readings can be large or run the other way.
# Experiments:
# [1] = Quantitative High-Throughput drug screen in 47 multiple myeloma cell lines against the NCATS MIPE library collection: KMS34_JCRB cell viability assay (AID 1918985); also: nearly all actives have a fitted effect of over 40% in size
# In short: (§1)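 ATP-based luminescence (CellTiter-Glo, 5 min RT incubation) quantified surviving cells following two days' treatment with MIPE 4.0 agents at 37 °C, 5% CO2.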
# [2] = Quantitative High-Throughput drug screen in 47 multiple myeloma cell lines against the NCATS MIPE library collection: OCIMY5_PLB cell viability assay (AID 1918988); also: nearly all actives have a fitted effect of over 65% in size
# In short: as §1
# [3] = Quantitative High-Throughput drug screen in 47 multiple myeloma cell lines against the NCATS MIPE library collection: OPM1_PLB cell viability assay (AID 1918989); also: nearly all actives have a fitted effect of over 40% in size
# In short: as §1
# [4] = Quantitative High-Throughput drug screen in 47 multiple myeloma cell lines against the NCATS MIPE library collection: SKMM1_PLB cell viability assay (AID 1919863); conditions: SKMM1 myeloma viability, CellTiter-Glo ATP, 48 h; viability: stronger effect = lower value; also: nearly all actives have a fitted effect of over 35% in size
# In short: as §1
# [5] = Quantitative High-Throughput drug screen in 47 multiple myeloma cell lines against the NCATS MIPE library collection: U266_ATCC cell viability assay (AID 1919864); also: nearly all actives have a fitted effect of over 35% in size
# In short: as §1
# [6] = Quantitative High-Throughput drug screen in 47 multiple myeloma cell lines against the NCATS MIPE library collection: XG6_PLB cell viability assay (AID 1919865); also: nearly all actives have a fitted effect of over 40% in size
# In short: as §1
# [7] = Quantitative High-Throughput drug screen in 47 multiple myeloma cell lines against the NCATS MIPE library collection: XG1_PLB cell viability assay (AID 1919866); also: nearly all actives have a fitted effect of over 35% in size
# In short: as §1
# [8] = Quantitative High-Throughput drug screen in 47 multiple myeloma cell lines against the NCATS MIPE library collection: VP6_DJ cell viability assay (AID 1919867); also: nearly all actives have a fitted effect of over 40% in size
# In short: as §1
# [9] = Quantitative High-Throughput drug screen in 47 multiple myeloma cell lines against the NCATS MIPE library collection: UTMC2_PLB cell viability assay (AID 1919868); conditions: CellTiter-Glo ATP luminescence, 48 h; viability (% of DMSO control): at 45.8 µM (top of the series); also: nearly all actives have a fitted effect of over 55% in size
# In short: as §1
# Potency is read from the fitted curve at half-maximal effect.
smiles,measurement,setting,value
CS(=O)(=O)Oc1ccc2c(NC(N)=O)c(C(=O)c3ccc(Cl)cc3Cl)oc2c1,Potency,[1],inactive
same,Potency,[2],inactive
same,Potency,[3],20.9 µM (active)
same,viability,[4],128%
same,Potency,[5],11.8 µM (active)
same,Potency,[6],16.6 µM (active)
same,Potency,[7],20.9 µM (active)
same,Potency,[8],9.35 µM (active)
same,Potency,[9],16.6 µM (active)
CNC(=O)c1ccc(N2C(=S)N(c3ccc(C#N)c(C(F)(F)F)c3)C(=O)C2(C)C)cc1F,Potency,[1],inactive
same,Potency,[2],inactive
same,Potency,[3],inactive
same,Potency,[7],13.2 µM (active)
COc1nc(-c2ccc3c(c2)OCO3)n(-c2ccc(NC(=O)CSc3ccccc3)cc2)n1,Potency,[1],inactive
same,viability,[4],123%
same,Potency,[5],5.26 µM (active)
same,Potency,[7],inactive
Nc1ccc(S(=O)(=O)Nc2ccnn2-c2ccccc2)cc1,Potency,[1],inactive
same,viability,[4],145%
Cc1cn[nH]c1,Potency,[1],0.0662 µM (active)
same,Potency,[2],0.0093 µM (active)
same,Potency,[3],1.66 µM (active)
same,Potency,[4],0.0662 µM (active)
same,Potency,[5],0.662 µM (active)
same,Potency,[7],1.05 µM (active)
same,Potency,[8],0.0935 µM (active)
COc1cc2c(cc1OC)CN(CCc1ccc(NC(=O)c3cccc4c(=O)c5cccc(OC)c5[nH]c34)cc1)CC2,Potency,[1],inactive
same,Potency,[3],16.6 µM (active)
same,Potency,[5],9.35 µM (active)
same,Potency,[8],inactive
Nc1cccc(S(=O)(=O)N2CCCN(S(=O)(=O)c3ccc4c(c3)OCCO4)CC2)c1,Potency,[1],inactive
same,Potency,[3],inactive
same,viability,[4],103%
same,Potency,[7],7.43 µM (active)
same,Potency,[8],8.33 µM (active)
O=C(O)CCc1ccc(NCc2cccc(Oc3ccccc3)c2)cc1,Potency,[1],inactive
same,Potency,[2],inactive
same,viability,[4],111%
same,Potency,[7],inactive
same,Potency,[8],inactive
Cc1[nH]c(=O)c(C#N)cc1-c1ccncc1,Potency,[1],inactive
same,Potency,[3],16.6 µM (active)
same,viability,[4],106%
same,Potency,[6],5.9 µM (active)
